Data taken from ChEMBL document CHEMBL3988442, “University of Dundee, Small-Polar-MMV Screening Library” (2021).
About 13,000 (27%) of roughly 48,000 compounds showed an effect of 50% or more. Some of the results follow.

Each compound was assayed on Wolbachia pipientis (assay: Anti-Wolbachia Cell-Based Screen). Details: 5 µM.
Assay type: functional
Set-up: scale not given: in the data most compounds retested in dose-response had high values

SMILES	Percent Effect [%]
CCc1nc(NS(=O)(=O)c2cc(C)c(F)cc2Cl)no1	-1.735
O=C(C1CCOC1)N1CCc2ncnc(C3CC3)c2CC1 (stereo not drawn)	2.623
CCC(=O)N1CCC2(CC1)CC(N1CCOCC1)c1cc(C)ccc12.O=C(O)C(F)(F)F (stereo not drawn)	0.6162
CN(C)c1ccc(NC(=O)NCc2ccc(Cl)s2)cn1	9.088
O=C1CC[C@H]2CN(c3ncc(F)cn3)CC[C@H]2N1CCc1ccccc1	-8.563
COc1ccc(NC(=O)c2nc3ccccc3n(C)c2=O)c(OC)c1	115.5
CCc1nc(C)c([C@H]2CN(C)C[C@@H]2C(=O)Nc2ccc3[nH]ncc3c2)[nH]1	2.29
COc1ccc(NC(C)=O)c(N2CCN(C(C)=O)CC2)n1	4.921
Cc1ncnc(NC(CC(C)(C)C)c2cccnc2)c1C (stereo not drawn)	-0.1537
CCc1cccc(OC2CN(C(=O)[C@@H](N)[C@@H](C)O)C2)c1	-4.168
Cl.O=C(NCC1CCC2(CCNCC2)CO1)c1cnccn1 (stereo not drawn)	3.528
CN(C)Cc1nc(C(C)(C)NC(=O)c2cccc3ccccc23)no1	-8.122
COc1ccc(C(=O)N2C[C@@H](C(=O)O)[C@H](c3ccccc3C)C2)c(O)c1	-2.704
Cc1cc(CN2CCN(C(=O)c3sccc3C3CC3)CC2)on1	-1.767
COCCN1C[C@@H]2CN(c3cc(OC)ncn3)CCC[C@]2(C(=O)O)C1.O=C(O)C(F)(F)F	-26.02
O=C1CCC2(CCCN(C(=O)c3ccoc3)C2)CN1Cc1ccncc1 (stereo not drawn)	9.259
CCc1ncnc2c1CCN(CC(=O)N(C)C)CC2.O=C(O)C(F)(F)F	107.9
Cn1nnc2c1C(COCC1CC1)CN(C(=O)Cc1ccccn1)C2 (stereo not drawn)	3.096
COCCN1C[C@H]2CN(C(=O)c3ccc4c(c3)OCO4)CCN2C1=O	-8.36
CC(C)N1CCc2onc(Cn3cccc3)c2C1.O=C(O)C(F)(F)F	-0.5475
Cc1cccc(CN2C(=O)CC[C@@H]3[C@H]2CCN3Cc2nccn2C)n1.O=C(O)C(F)(F)F.O=C(O)C(F)(F)F.O=C(O)C(F)(F)F	16.26
O=C(c1ccc(Br)o1)N1CCCCC1Cn1cccn1 (stereo not drawn)	0.8504
c1ccc(OC2CCCC2)c(CNC2CCc3ncnn3C2)c1 (stereo not drawn)	12.7
CCNc1cc2c(nn1)CCN(C(=O)c1cc3nc(C)ccc3o1)C2	0.3764
CC(Cn1cncn1)NC1CCN(Cc2cccc(O)c2)CC1 (stereo not drawn)	-16.09
Cc1nn(C)c(C)c1CN(C)C(=O)C1COc2ccccc2C1 (stereo not drawn)	-11.47

SMILES	Percent Effect [%]
O=C(O)C(F)(F)F.O=C(c1ccco1)N1CCOCC2(CCN(C3CCOCC3)C2)C1 (stereo not drawn)	7.241
COc1cccc(N2CCN(Cc3ccc4[nH]ccc4c3)CC2=O)c1	81.94
NC(=O)NCC1CCCCN1Cc1nc(-c2ccco2)no1 (stereo not drawn)	116.5
CCc1nnc2n1CCN(C(=O)c1ccc3[nH]cnc3c1)C2	-15.67
Cc1ccc(N2CCCC(NCC(=O)NC(C3CC3)C3CC3)C2)nn1 (stereo not drawn)	84.95
CCN(CCNC(=O)C1CCCN(C(C)=O)C1)c1ccccc1C (stereo not drawn)	2.266
O=C(O)[C@@H]1OCC(=O)N(Cc2cccc(Cl)c2)[C@@H]1c1ccccc1	105.3
COc1ccc(-c2cc(N)on2)cc1OC	106.7
CC1(C)CN(Cc2c[nH]c(CC3CCCC3)n2)CC[C@]1(C)O	-6.969
Cc1oncc1C(=O)N1CCC2(CC1)CC(c1ccccc1)C(=O)N2C (stereo not drawn)	-5.401
Cc1nnc(CN2CCN(CC(O)c3cccc(F)c3)CC2)n1C (stereo not drawn)	8.346
N#Cc1nccnc1NC1CCN(c2c(F)cccc2F)C1 (stereo not drawn)	7.205
CCN1CCC(NC(=O)CN2CCCCC2Cn2cc(C)cn2)CC1 (stereo not drawn)	7.683
O=C(c1cc(C2CC2)[nH]n1)N1CCN(c2nccs2)CC1	-6.646
Cc1nc(N2Cc3cnn(Cc4ccc(F)cc4)c3C2)no1	-13.57
O=C(NCC1CC1)C1CCC2(CCN(C(=O)c3ccco3)CC2)O1 (stereo not drawn)	87.87
COC(=O)[C@H]1CN(S(C)(=O)=O)CCN1S(C)(=O)=O	-6.679
CCC(=O)N(CCC(=O)O)Cc1ccc(F)c(F)c1	121.4
COCCNS(=O)(=O)c1cccc2c1CN(C(=O)c1cnccn1)CC2	-8.732
CN(Cc1ccccc1F)C(=O)CS(=O)(=O)Cc1ccc(Cl)c(Cl)c1	6.215
CC(=O)N1Cc2ccnn2CC(C(=O)NCc2cccnc2)C1.O=C(O)C(F)(F)F (stereo not drawn)	105.9
COc1ccc(-c2n[nH]cc2CN(C)CCC2CCOCC2)cc1F	-12.67
Cc1ccccc1CC(=O)N(C)C1CCCC1	-4.156
CN(C)S(=O)(=O)N1CC[C@]2(O)CCN(CCCc3cccnc3)C[C@@H]2C1	99.63
c1coc(CN2CCc3onc(Cn4ccnc4)c3C2)c1	-8.337
O=C(NC1CC1)c1ccnc(N2CCOC(c3ccc(Cl)c(Cl)c3)C2)c1 (stereo not drawn)	-23.24

SMILES	Percent Effect [%]
Cc1cnc(CN(C)C2CCN(CCc3ccccn3)CC2)cn1	10.61
Cc1nnc2n1CCN(C(C(=O)NC1CC1)c1ccccc1)C2 (stereo not drawn)	-4.736
CCc1cnc(N)nc1NCCCN1CCCCC1CO (stereo not drawn)	90.38
CCN(Cc1cnn(CC)c1)C(=O)Cn1c(=O)c(C)nc2ccccc21	-5.598
CN(C)C(=O)COCC1CN(S(C)(=O)=O)Cc2ncn(C)c21.O=C(O)C(F)(F)F (stereo not drawn)	94.11
CCc1nc(CN2CCCN(C(=O)COCC3CC3)CC2)cs1	-1.235
O=S(=O)(NCC1(O)CCOc2ccccc21)c1ccccc1Br (stereo not drawn)	15.3
CC(C(=O)Nc1ncccn1)N1CCc2[nH]nc(C(F)(F)F)c2C1 (stereo not drawn)	-12.45
CCS(=O)(=O)c1ncc(CN(C)Cc2ccc(C)o2)n1CCOC	-4.34
c1cc(CN2CCN(Cc3cscn3)CC2)cs1	-0.1438
Cc1nnc(NC(=O)CN2CCc3nn(C(C)C)c(=O)cc3C2)s1	104
CCn1ccnc1CN1CCN(Cc2ccc(C)o2)[C@@H]2CS(=O)(=O)C[C@@H]21	98.63
CC(=O)Nc1cc(C(=O)Nc2cc(CC(C)(C)C)nn2C)ccc1F	-21.96
NC(=O)c1cncc(N2CCN(Cc3ccc(F)cc3Cl)CC2)n1	-6.115
O=C(c1ncccn1)N1C[C@@H]2COC[C@]2(COCc2cccnc2)C1	11.05
c1cc(C2CN(C3CCCC3)C2)n[nH]1	154.3
CN(C)C(=O)c1cccc(NC(=O)N(CCO)Cc2ccsc2)c1	5.648
CN(C(=O)CN1CCC(c2cc3ccccc3[nH]2)CC1)C1CC1	-16.32
O=C(c1sccc1C1CC1)N1CCCN(Cc2cscn2)CC1	113.8
COCCOc1ccc(CNC2CCc3ncnn3C2)cc1OC (stereo not drawn)	100.1999
CN(Cc1cnn(C)c1)S(=O)(=O)N1CCCCC1	-3.727
O=C(NC1CCS(=O)(=O)C1)N1CCN(c2cnccn2)CC1 (stereo not drawn)	3.203
CC1c2ncc(COc3cccnc3)n2CCN1C(=O)C1=CCCC1.O=C(O)C(F)(F)F (stereo not drawn)	6.564
CCOc1cc(NC(=O)N2CCC(c3nnc[nH]3)CC2)ccc1C	11.09
O=C(c1ccccn1)N1CCc2c(nc(-c3ccncc3)[nH]c2=O)C1	-0.04653
COc1cc(C(=O)O)ccc1OCC(=O)NC(C)c1ccc(F)cc1 (stereo not drawn)	2.572

SMILES	Percent Effect [%]
CN(CC(=O)NS(=O)(=O)c1cccs1)Cc1ccccc1	-0.04031
Cc1ccccc1-c1noc(CN2CCC(N3CCNC3=O)CC2)n1	89.22
CO[C@H]1CN(Cc2cc(Cn3cncn3)c(C)cc2C)CC[C@H]1N	13.4
CCN(Cc1noc(C)n1)C(=O)C(c1ccc(C)cc1)N(C)C (stereo not drawn)	-5.423
NC(=O)c1cccnc1N1CCN(c2ncnc3c2CCNC3)CC1	-13.85
Cn1nnc2c1CCN(C(C(=O)N1CCCCC1)c1ccccc1)C2 (stereo not drawn)	4.107
CC(C(=O)NCCc1ccc2c(c1)OCCO2)n1cncn1 (stereo not drawn)	104.6
CCc1ncnc2c1CCN(Cc1ccccn1)CC2.O=C(O)C(F)(F)F.O=C(O)C(F)(F)F	16.56
C1CCC(CN2Cc3nnn(CC4CC4)c3C(COCC3CC3)C2)C1.O=C(O)C(F)(F)F (stereo not drawn)	107.6
NC(=O)C1CCCN1CCCc1ccc(C(F)(F)F)cc1 (stereo not drawn)	-6.15
O=C(O)c1ccnc(-c2ccnc(NCCc3cscn3)n2)c1	6.299
COc1cc(C(=O)O)ccc1OCC(=O)NCCc1ccccc1	92.84
CCN(CC)S(=O)(=O)c1ccc2c(c1)N(Cc1ccncc1)C(=O)CS2	122
COc1cccc(CC(=O)N2CCc3nc(C(N)=O)sc3CC2)c1	-1.696
c1ccc(CN2CCN(C3CCOC4(CCOCC4)C3)CC2)nc1 (stereo not drawn)	115.7
CNCc1cn(CC2CCN(Cc3cccs3)CC2)nn1	1.439
CCc1nccn1C1CCCN(C(=O)c2cncn2-c2ccccc2)C1 (stereo not drawn)	-5.728
CC(=O)N1CCc2c(nc(N(C)C)nc2NCCc2cccs2)C1	30.52
COCC1CN(Cc2ccsc2)Cc2cnn(C)c21 (stereo not drawn)	97.33
O=C(c1ccoc1)N1CC[C@H]2[C@H]1CCN2S(=O)(=O)C1CC1	-16.54
O=C(O)[C@@H]1CN(Cc2ccc3nsnc3c2)C[C@H]1c1ccncc1	20.11
Cc1ncc(C(=O)NCCOc2ccccc2F)c(C)n1	-10.65
CCOc1ccccc1-c1cc2c(cc1C(N)=O)OCO2	-7.69
O=C(c1ccncc1)N1CCN(C(=O)c2coc3ccccc23)CC1	-6.895
Cc1nnc(NCC(c2ccco2)N2CCCCC2)c(C#N)c1C (stereo not drawn)	-2.88
